# Data reported in PubChem BioAssay (NCATS).
# “And” between values parts separate entries of the source, which are not always exact repeats. Equal values may be shown once. Records with an inconclusive call do not appear. The source made the active and inactive calls. Unless noted, calls come from the whole dose curve.
# Columns and labels:
# [1] = qHTS assay for small molecule agonists of retinoid X receptor alpha signaling (AID 588544); settings: HEK293T RXRa-UAS-bla, beta-lactamase reporter, 18 h; 530 nm emission;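 for activation: 0% = DMSO basal wells and 100% = reference agonist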
# [2] = target: Retinoic acid receptor RXR-alpha (Homo sapiens) (UniProt P19793); test: as above; settings: HEK293T RXRa-UAS-bla, beta-lactamase reporter, 18 h; series mostly up to 76.7 µM
# Retinoic acid receptor RXR-alpha (Homo sapiens), sequence (P19793 whole entry, looked up): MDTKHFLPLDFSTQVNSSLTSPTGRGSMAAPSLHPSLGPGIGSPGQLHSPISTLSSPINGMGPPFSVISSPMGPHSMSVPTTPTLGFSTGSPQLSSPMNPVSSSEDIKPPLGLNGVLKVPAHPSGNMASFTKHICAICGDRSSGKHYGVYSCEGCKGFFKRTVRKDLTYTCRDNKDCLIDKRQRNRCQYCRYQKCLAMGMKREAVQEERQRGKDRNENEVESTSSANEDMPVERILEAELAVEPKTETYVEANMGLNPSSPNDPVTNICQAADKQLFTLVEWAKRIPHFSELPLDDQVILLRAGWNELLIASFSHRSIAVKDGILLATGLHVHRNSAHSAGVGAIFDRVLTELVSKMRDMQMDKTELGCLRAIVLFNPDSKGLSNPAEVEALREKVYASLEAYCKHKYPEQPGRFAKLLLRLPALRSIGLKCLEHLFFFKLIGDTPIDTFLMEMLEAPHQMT
# [3] = qHTS assay for small molecule antagonists of retinoid X receptor alpha signaling (AID 588546; active = well fitted inhibition curve with a large enough effect in the signal ratio, with a control signal flat, not every such curve was filed as active; the % refers to the signal ratio;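 note: cells stimulated with 9-cis-retinoic acid as agonist; % is set by controls: 0 for no effect and ±100 for the full control effect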); settings: HEK293T RXRa-UAS-bla, beta-lactamase ratio, antagonist mode; measured here: W530 green channel, cytotoxicity proxy
# Procedure, shortened: (§1)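 Beta-lactamase reporter inhibition, read as CCF4 fluorescence ratio (ex 405, em 460/530 nm) after 2 h at RT. HEK293T UAS-bla cells, 2500/well, were stimulated with 9-cis-RA at 500 or 100 nM final alongside test compound for 18 h at 37 C.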
# [4] = target: Retinoic acid receptor RXR-alpha (Homo sapiens) (UniProt P19793); test: as above; settings: HEK293T RXRa-UAS-bla, beta-lactamase ratio, antagonist mode
# Procedure, shortened: as §1
# [5] = target: Thyroid hormone receptor beta (Homo sapiens) (UniProt P10828); test: qHTS assay for small molecule antagonists of thyroid hormone receptor beta signaling (AID 588547; active = well fitted inhibition curve with a large enough effect in the signal ratio, with a control signal flat, not every such curve was filed as active; the % refers to the signal ratio;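 note: cells stimulated with 0.4 nM T3 agonist during compound exposure; % is set by controls: 0 for no effect and ±100 for the full control effect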); settings: TR-UAS-bla HEK293, beta-lactamase ratio, antagonist mode, 18 h
# Thyroid hormone receptor beta (Homo sapiens), sequence (P10828 whole entry, looked up): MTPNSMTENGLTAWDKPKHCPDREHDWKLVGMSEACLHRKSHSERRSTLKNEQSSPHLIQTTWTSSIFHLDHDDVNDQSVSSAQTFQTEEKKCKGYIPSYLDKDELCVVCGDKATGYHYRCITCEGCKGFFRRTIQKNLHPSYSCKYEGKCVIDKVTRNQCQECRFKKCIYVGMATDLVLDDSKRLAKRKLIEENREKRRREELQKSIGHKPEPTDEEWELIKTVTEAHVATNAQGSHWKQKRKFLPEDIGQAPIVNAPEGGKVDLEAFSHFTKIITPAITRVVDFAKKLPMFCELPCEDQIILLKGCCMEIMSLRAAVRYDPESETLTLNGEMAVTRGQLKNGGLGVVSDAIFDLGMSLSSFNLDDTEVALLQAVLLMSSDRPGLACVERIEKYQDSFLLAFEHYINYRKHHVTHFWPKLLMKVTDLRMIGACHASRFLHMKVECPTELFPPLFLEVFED
# Procedure, shortened: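 TR-UAS-bla GripTite HEK293 cells in 2% charcoal/dextran FBS medium; compounds 0.59 nM to 92 uM with T3 at 0.4nM final, 18 h at 37 C. Beta-lactamase read by CCF4 fluorescence (460/530 nm); Hill fits gave IC50 and efficacy.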
# [6] = target: Voltage-gated inwardly rectifying potassium channel KCNH2 (Homo sapiens) (UniProt Q12809); test: qHTS Assay for Small Molecule Inhibitors of the Human hERG Channel Activity (AID 588834; active = well fitted inhibition curve with a large enough effect;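 note: top concentration of the series differs between compounds; % is set by controls: 0 for no effect and ±100 for the full control effect; lower thallium flux fluorescence means stronger hERG block; nearly all actives have a fitted effect of over 50% in size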); settings: U2OS BacMam hERG, FluxOR thallium flux fluorescence; series mostly up to 92.2 µM
# Voltage-gated inwardly rectifying potassium channel KCNH2 (Homo sapiens), sequence (Q12809 whole entry, looked up): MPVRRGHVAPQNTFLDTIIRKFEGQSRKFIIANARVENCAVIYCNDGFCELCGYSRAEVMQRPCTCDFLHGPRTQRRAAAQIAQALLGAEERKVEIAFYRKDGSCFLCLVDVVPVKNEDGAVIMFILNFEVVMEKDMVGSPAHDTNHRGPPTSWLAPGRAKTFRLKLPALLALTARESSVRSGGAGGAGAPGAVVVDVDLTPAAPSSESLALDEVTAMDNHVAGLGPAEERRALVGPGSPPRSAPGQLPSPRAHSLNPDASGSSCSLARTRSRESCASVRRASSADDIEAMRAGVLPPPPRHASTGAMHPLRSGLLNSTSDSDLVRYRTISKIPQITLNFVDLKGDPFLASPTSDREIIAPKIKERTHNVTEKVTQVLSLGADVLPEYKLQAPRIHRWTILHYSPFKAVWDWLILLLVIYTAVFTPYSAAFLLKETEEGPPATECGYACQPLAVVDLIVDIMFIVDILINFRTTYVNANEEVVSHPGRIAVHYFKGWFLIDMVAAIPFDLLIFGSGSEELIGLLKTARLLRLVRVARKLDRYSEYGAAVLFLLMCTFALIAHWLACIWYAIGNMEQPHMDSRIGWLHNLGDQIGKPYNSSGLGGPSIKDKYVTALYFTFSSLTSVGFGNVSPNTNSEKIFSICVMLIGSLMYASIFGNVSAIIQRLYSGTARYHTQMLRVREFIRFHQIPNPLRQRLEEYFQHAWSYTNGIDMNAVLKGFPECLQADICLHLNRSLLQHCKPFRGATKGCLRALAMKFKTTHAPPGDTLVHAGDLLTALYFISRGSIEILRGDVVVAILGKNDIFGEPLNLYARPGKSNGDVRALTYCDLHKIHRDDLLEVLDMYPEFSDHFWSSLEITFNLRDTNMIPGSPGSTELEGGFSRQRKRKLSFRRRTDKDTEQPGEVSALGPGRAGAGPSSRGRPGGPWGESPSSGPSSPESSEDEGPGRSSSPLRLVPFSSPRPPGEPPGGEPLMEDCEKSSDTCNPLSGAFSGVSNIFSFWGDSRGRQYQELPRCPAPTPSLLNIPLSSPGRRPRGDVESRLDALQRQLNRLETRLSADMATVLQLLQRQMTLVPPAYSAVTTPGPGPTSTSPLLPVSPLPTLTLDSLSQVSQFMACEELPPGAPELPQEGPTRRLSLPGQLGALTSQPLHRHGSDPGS
# Procedure, shortened: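 Kinetic FDSS fluorescence; U2OS + hERG BacMam (~100 virus particles/cell); FluxOR Tl+ flux; ~10 min cpd; AC50 (Hill).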
# [7] = target: Thyroid hormone receptor beta (Homo sapiens) (UniProt P10828); test: qHTS assay for small molecule agonists of thyroid hormone receptor beta signaling (AID 588545); settings: TR-UAS-bla GripTite HEK 293, beta-lactamase ratio, agonist mode, 18 h, percent of T3 response, DMSO as zero; series mostly up to 76.7 µM
# Procedure, shortened: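 In this cell-based screen, titrated compounds act on HEK 293 cells held in medium with 2% charcoal/dextran FBS, NEAA and pyruvate for 18 hrs at 37 C. Responses are expressed relative to T3 (10 nM) as 100% and basal DMSO as 0%.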
# [8] = qHTS assay for small molecule agonists of the antioxidant response element (ARE) signaling pathway (AID 651741; active = well fitted activation curve with a large enough effect in the signal ratio; the % refers to the signal ratio; note: % of control where 0% means no effect); settings: HepG2 ARE-bla reporter, beta-lactamase FRET ratio, 16 h; series mostly up to 96 µM
# Procedure, shortened: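 HepG2 ARE-bla cells plated at 2,000 cells/well and incubated 5 h at 37 C/5% CO2 received 23 nL compound in DMSO. After 16 h at 37 C, LiveBLAzer B/G FRET substrate was applied for 2 h at room temperature and fluorescence read.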
# [9] = qHTS assay for small molecule activators of the p53 signaling pathway (AID 651743; active = well fitted activation curve with a large enough effect in the signal ratio, not every such curve was filed as active; the % refers to the signal ratio; note: % of control where 0% means no effect); settings: HCT-116 p53RE-bla, beta-lactamase FRET ratio, 16 h; stronger effect = higher value
# Procedure, shortened: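 HCT-116 p53RE-bla, 4,000 cells/well; 5 h settle; cpd/DMSO 16 h, 37 C; LiveBLAzer B/G 2 h RT; fluorescence intensity.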
# [10] = qHTS assay for small molecule activators of the nuclear factor-kappa B (NF-kB) signaling pathway (AID 651749; active = well fitted activation curve with a large enough effect in the signal ratio; the % refers to the signal ratio; note: % of control where 0% means no effect); settings: NF-kB-bla ME-180 cells, beta-lactamase FRET ratio, 16 h; stronger effect = higher value
# Procedure, shortened: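 Incubation lasted 16 hr at 37C in 5% CO2 after 23 nL compound addition to ME-180 NF-kB-bla cells. Activation appears as beta-lactamase-mediated FRET loss.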
SMILES,max response [1],outcome [2],max response [3],max response [4],activity change % (negative = inhibition) [5],Potency [6],outcome [7],Potency [8],activation [9],activation [10]
CCCOCC(C)O (configuration not stated),-2.42%,inactive,-6.13%,0.524% (inactive),0.569% (inactive),inactive,–,–,–,–
c1ccc2c(c1)Oc1ccccc1S2,-9.36%,inactive,-7.12%,5.17% (inactive),-3.93% (inactive),–,inactive,inactive,0.189% (inactive),-0.203% (inactive)
O=Cc1ccc(Cl)cc1,-8%,inactive,-0.849%,-5.61% (inactive),–,inactive,inactive,–,-0.245% (inactive),–
O=C(O[C@@H](C(=O)O)[C@@H](OC(=O)c1ccccc1)C(=O)O)c1ccccc1,-17.8%,inactive,4.27%,-0.94% (inactive),–,inactive,–,–,-2.28% (inactive),0.306% (inactive)
CCCCCCCCCCCCOCC1CO1 (configuration not stated),6.34%,inactive,–,–,-4.18% (inactive),inactive,–,–,–,-0.615% (inactive)
C1CCOC1,-14.4%,inactive,-8.68%,0.04% (inactive),–,inactive,–,inactive,1.06% (inactive),1.14% (inactive)
CN(C)CCCNCCCN,-7.09%,inactive,-5.37%,0.789% (inactive),–,inactive,–,–,-2.59% (inactive),–
CCN(Cc1ccccc1)c1ccccc1,-15.3%,inactive,-8.88%,-8.29% (inactive),–,–,–,–,1.3% (inactive),–
Cc1ccccc1Br,-14.2%,inactive,1.58%,1.27% (inactive),–,inactive,–,inactive,–,-0.604% (inactive)
CC(=O)Nc1ccc(N)cc1,-9.56%,inactive,6.27%,0.952% (inactive),–,inactive,–,–,0.791% (inactive),–
Cc1ccc2ccccc2c1[N+](=O)[O-],-7.86%,inactive,0.642%,2.75% (inactive),-6.91% (inactive),inactive,–,–,0.53% (inactive),0.793% (inactive)
Nc1ccc(F)cc1F,-10.9%,inactive,-8.47%,16.2% (inactive),–,inactive,–,inactive,-3.46% (inactive),-1.13% (inactive)
COc1ccc(OC)cc1,-11%,inactive,-6.6%,0.277% (inactive),–,inactive,–,–,1.53% (inactive),-2.07% (inactive)
Nc1cccc(O)c1,-4.39%,–,6.84%,1.85% (inactive),-7.53% (inactive),inactive,inactive,–,–,–
O=C(O)c1cccc(Cl)c1Cl,-8.8%,inactive,-3.86%,-4.53% (inactive),–,inactive,–,inactive,-0.257% (inactive),0.0203% (inactive)
CCc1ccccc1,10.6%,inactive,3.87%,1.68% (inactive),–,inactive,–,–,–,-1.59% (inactive)
c1ccc2c(c1)ccc1ncccc12,-7.03%,inactive,-6.57%,-11.7% (inactive),–,inactive,–,inactive,–,–
C=C(C)C(N)=O,-0.693%,–,-10.5%,23.8% (inactive),-24.4% (inactive),inactive,inactive,inactive,-2.66% (inactive),-0.276% (inactive)
OCCO,7.28%,–,0.506%,11.2% (inactive),21% (inactive),inactive,inactive,inactive,-3.22% (inactive),-0.33% (inactive)
N#CC1(O)CCCCC1,4.69%,–,-4.06%,2.71% (inactive),-16% (inactive),inactive,inactive,inactive,0.526% (inactive),–
CCCCC=O,-7.77%,inactive,-1.56%,-1.19% (inactive),-3.59% (inactive),inactive,–,–,–,0.166% (inactive)
CC(=O)c1ccccn1,-4.17%,–,-3.87%,-5.68% (inactive),-7.89% (inactive),inactive,inactive,inactive,-1.74% (inactive),-1.25% (inactive)
O=C(O)CN(CC(=O)O)CC(=O)O,-7.34% and 8.5%,inactive,-6.97% and -9%,-2.38% (inactive) and 4.38% (inactive),–,inactive,–,inactive,-2.4% (inactive) and 1.34% (inactive) and -0.523% (inactive),–
C=CCCCC,-12.2%,–,-3.19%,-7.65% (inactive),9.97% (inactive),inactive,inactive,inactive,0.701% (inactive),0.582% (inactive)
CSCCC=O,-12.2%,inactive,-2.47%,16.4% (inactive),–,inactive,–,inactive,-3.46% (inactive),0.77% (inactive)
CCCCOCCOCCSC#N,3.38%,inactive,-3.14%,5.89% (inactive),–,inactive,–,inactive,-1.56% (inactive),0.862% (inactive)
C=CC(=O)NC(C)C,-3.51%,inactive,5.01%,0.568% (inactive),-0.537% (inactive),inactive,–,–,-0.785% (inactive),0.588% (inactive)
